SMILES strings stand for the structures. Hit rate of the full screen: of about 200,000 compounds, about 80 (0.04%) were called active. Only a selection was taken, and actives are over-represented in it overall. A number with no mark means an inactive call.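 The calls were made as follows: active = activation above the mean across all tested compounds plus 3 SD, cutoff set per campaign (cut at about 5.5% in these data); inactive = the rest.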

A short description of this test: Hsp70 transcriptional activators, primary screen, cell-based, HeLa, Hsp70 promoter luciferase, luminescence, 10 µM (AID 1203).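 Also: 100% = MG132 at 30 µM as the positive control and 0% = DMSO.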 The following applies: HeLa Hsp70 promoter luciferase reporter, at 10 µM, stronger effect = higher value, scaled: vehicle 0, proteasome-inhibitor control 100%. A general note: Reporter assays use an easily measured gene product as a stand-in for the process of interest.
`C/C(=N\NC(=O)CCn1nc(C)cc1C)C(C)(C)C`: the activation was -0.13%.

As for `O=C(Nc1ccccc1F)c1ccccc1-c1ccc(C(F)(F)F)cc1`, the activation was -0.36%.

For `CCOc1ccc(C(CC(=O)O)n2cnnn2)cc1OC` (stereo unspecified), the activation was -0.16%.

Regarding `CCn1cc(C(=O)Nc2cc(C)ccc2C)c(=O)c2ccc(C)nc21`, the activation was -0.16%.

On to `CCc1ccccc1NC(=O)CN(C)C(=O)COc1ccc(C)nc1[N+](=O)[O-]`, for which the activation is -0.28%.

As for `CN(C)C(=O)N1CCNCC1`, the activation is -0.1%.

As to `CN1C(=O)/C(=C/c2ccc(C(=O)NC3CCCC3)cc2)Oc2ccccc21`, the activation was 0.12%.

With `CC(C)(C)NC(=O)Cn1cnc2cc([N+](=O)[O-])ccc2c1=O`, the activation is 0.46%.

In the case of `COc1ccc(C(CC(=O)c2ccccc2)S(=O)(=O)c2ccccc2)cc1` (stereo unspecified), the activation was -0.26%.

With `COc1ccc(NC(=O)COC(=O)c2ccc(NS(=O)(=O)/C=C/c3ccccc3)cc2)cc1`, the activation was -0.47%.

Consider `CCN(CC)C(=O)C(=O)Nc1cccc(Br)c1`, for which the activation was -0.16%.

With `COCC(C)n1c(SCc2ccc(C(=O)OC)o2)nc2ccccc2c1=O` (stereo unspecified), the activation was -0.28%.

Regarding `CC(C)c1ccc(C2C(C#N)=C(N)Oc3c2oc(CO)cc3=O)cc1` (stereo unspecified), the activation is -0.2%.

On to `Cn1nc(C(F)(F)F)c2cc(C(=O)N3CCOCC3)sc21`, for which the activation was 0.19%.

As for `CC(=O)c1ccccc1NC(=O)CC1(CC(=O)O)CCCCC1`, the activation was -0.11%.

Regarding `O=C(CSc1nncs1)NC1CCCc2ccccc21` (stereo unspecified), the activation is -0.09%.

Consider `CNC(=S)N1CCN(c2ccccn2)CC1`, for which the activation was 0.23%.

Take `CCOC(=O)CSc1ccccn1`: the activation was 2.15%.

In the case of `CN1CCN(C(=O)CCc2nc(-c3ccc(Cl)cc3)no2)CC1`, the activation is -0.33%.

For the molecule `Cc1ccc(N2C(=O)C(NC(=O)c3c(F)cccc3F)(C(F)(F)F)C3=C2CC(C)(C)CC3=O)cc1` (stereo unspecified), the activation was -0.33%.

With `O=C(NCCOCc1ccc(Cl)cc1)c1ncn[nH]1`, the activation is -0.36%.

These data come from PubChem BioAssay AID1203 (The Scripps Research Institute Molecular Screening Center, 2008).
